Assay results as given in PubChem BioAssay (Tox21).
Inconclusive results are not listed. Entries that show only a call come without a potency. The source made the active and inactive calls. Calls come from the whole dose curve; as a rule, active = well fitted activation curve with a large enough effect in the signal ratio in the repeat runs (not every such curve was filed as active); inconclusive = weak or mixed curves, or effect the other way; inactive = no such curve, though single readings can be large or run the other way; the % refers to the signal ratio.

The molecules below were run against Peroxisome proliferator-activated receptor gamma (Homo sapiens) (UniProt P37231) (assay: qHTS assay to identify small molecule agonists of the peroxisome proliferator-activated receptor gamma (PPARg) signaling pathway (AID 743094)). Details: HEK293H PPARg-UAS-bla, beta-lactamase FRET ratio, 17 h; series mostly up to 57 µM.
Sequence of Peroxisome proliferator-activated receptor gamma (Homo sapiens) (P37231 whole entry, looked up): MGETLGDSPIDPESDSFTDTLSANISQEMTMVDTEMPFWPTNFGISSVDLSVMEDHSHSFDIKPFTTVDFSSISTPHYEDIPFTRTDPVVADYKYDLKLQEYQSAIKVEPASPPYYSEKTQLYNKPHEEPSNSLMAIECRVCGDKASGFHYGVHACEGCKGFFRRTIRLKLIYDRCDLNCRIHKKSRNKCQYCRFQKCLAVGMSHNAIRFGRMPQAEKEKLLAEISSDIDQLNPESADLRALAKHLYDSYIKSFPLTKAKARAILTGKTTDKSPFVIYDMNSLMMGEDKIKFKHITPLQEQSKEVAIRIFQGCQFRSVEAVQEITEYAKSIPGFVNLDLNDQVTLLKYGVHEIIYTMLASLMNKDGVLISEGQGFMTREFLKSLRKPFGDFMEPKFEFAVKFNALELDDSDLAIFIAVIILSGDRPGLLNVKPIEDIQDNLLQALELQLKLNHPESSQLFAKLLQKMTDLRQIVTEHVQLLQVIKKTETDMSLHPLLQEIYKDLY
Text: U.S. Tox21 Program National Center for Advancing Translational Sciences [NCATS] NIH Chemical Genomics Center [NCGC] U.S. Environmental Protection Agency [EPA] National Institutes of Environmental Health Sciences [NIEHS] National Toxicology Program [NTP] U.S. Food and Drug Administration [FDA] Tox21 Assay Overview: The peroxisome proliferator-activated receptors (PPARs) are lipid-activated transcription factors of the nuclear receptor superfamily with three distinct subtypes namely PPAR alpha, PPAR delta (also called PPAR beta) and PPAR gamma (PPARg). All these subtypes heterodimerize with Retinoid X receptor (RXR) and these heterodimers regulate transcription of various genes. PPAR-gamma receptor (glitazone receptor) is involved in the regulation of glucose and lipid metabolism. To identify the compounds that activate PPAR-gamma signaling, GeneBLAzer PPAR gamma UAS-bla HEK293H cell line (Invitrogen, Carlsbad, CA, USA) containing a beta-lactamase reporter gene under control of the control of an upstream activator sequence (UAS) stably integrated into HEK293H cells was used to screen Tox21 compound library.
Tox21 Assay Protocol Summary: PPARg-bla cells were dispensed at 3000 cells/6uL/well in 1536-well black wall/clear bottom plates using a Multidrop Combi (Thermo Fisher Scientific, Waltham, MA) dispenser. After the assay plates were incubated at 37C and 5% CO2 for 5 h, 23 nL of compounds dissolved in DMSO, positive controls or DMSO only was transferred to the assay plate by a Pintool station (Kalypsys, San Diego, CA). The assay plates were incubated at 37C for 17 h. After 1 uL of LiveBLAzerTM B/G FRET substrate was added using a Bioraptr Flying Reagent Dispenser (FRD) workstation (Beckman Coulter, Indianapolis, IN, USA), the plates were incubated at room temperature for 1 h, and fluorescence intensity was measured by an Envision plate reader (PerkinElmer, Shelton, CT).
With CCC=CC#N the Potency was “inactive”. With C=C1C[C@@]23CC[C@H]4[C@@](C)(CCC[C@@]4(C)C(=O)O[C@@H]4O[C@H](CO)[C@@H](O)[C@H](O)[C@H]4O)[C@@H]2CC[C@]1(O[C@@H]1O[C@H](CO)[C@@H](O)[C@H](O[C@@H]2O[C@H](CO)[C@@H](O)[C@H](O)[C@H]2O)[C@H]1O[C@@H]1O[C@H](CO)[C@@H](O)[C@H](O)[C@H]1O)C3 the Potency was “inactive”. In the case of O=C(O)c1ccc(OCCCOc2ccc(C(=O)O)cc2)cc1, the Potency is reported as “inactive”. For CCCCCC#CC(=O)OC, the Potency was “inactive”. For O=C(O)C[C@H](NC(=O)OCc1ccccc1)C(=O)O, the Potency was “inactive”. With CN1C(=O)OC(C)(C)C1=O the Potency was “inactive”. In the case of CCN(CC)CCNC(=O)COc1ccc(OC)cc1, the Potency is reported as “inactive”. C=CCc1ccccc1OCC(O)CNC(C)C (stereo not given) was tested, and the Potency was “inactive”. For CN1CC(=O)N2[C@H](c3ccc4c(c3)OCO4)c3[nH]c4ccccc4c3C[C@@H]2C1=O, the Potency was “inactive”. In the case of C[C@H]1c2cccc(O)c2C(O)=C2C(=O)[C@]3(O)C(O)=C(C(N)=O)C(=O)[C@@H](N(C)C)[C@@H]3[C@@H](O)[C@@H]21, the Potency is reported as “inactive”. In the case of CN1CCCC(n2nc(Cc3ccc(Cl)cc3)c3ccccc3c2=O)CC1 (stereo not given), the Potency is reported as “inactive”. CCOC(C)=O was tested, and the Potency was “inactive”. For CC1(C)S[C@@H]2[C@H](NC(=O)C(c3ccccc3)S(=O)(=O)O)C(=O)N2[C@H]1C(=O)O (stereo not given in full), the Potency was “inactive”. For C=C(C)C(=O)OCCOCCOC(=O)C(=C)C, the Potency was “inactive”. In the case of Cc1ccccc1S, the Potency is reported as “inactive”. In the case of Oc1ccc(Cl)c2cccnc12, the Potency is reported as “inactive”. Oc1c(I)cc(I)c2cccnc12 was tested, and the Potency was “inactive”. For CCOC(=O)c1ccc(OCCN2C[C@H](O)[C@@H](O)[C@H](O)[C@H]2CO)cc1, the Potency was “inactive”. NC(=O)c1ccncc1 was tested, and the Potency was “inactive”. In the case of C[C@@H](O[C@H]1OCCN(Cc2n[nH]c(=O)[nH]2)[C@H]1c1ccc(F)cc1)c1cc(C(F)(F)F)cc(C(F)(F)F)c1, the Potency is reported as “inactive”. With Nc1ccc(N=Nc2ccccc2)c(N)c1 the Potency was “inactive”. For CC(CN(C)C)C(C)(O)Cc1ccc(Cl)cc1 (stereo not given), the Potency was “inactive”. CCOc1ccc(Cc2nccc3cc(OCC)c(OCC)cc23)cc1OCC was tested, and the Potency was “inactive”. O=C1c2ccccc2C(=O)C1c1ccc(Br)cc1 was tested, and the Potency was “inactive”. With CCCC(C(=O)OCCN(CC)CC)(c1ccccc1)c1ccccc1 the Potency was “inactive”. In the case of CO/N=C(/C(=O)N[C@@H]1C(=O)N2C(C(=O)O)=C(COC(N)=O)CS[C@H]12)c1ccco1, the Potency is reported as “inactive”. For C/C=C/C=C/C=O, the Potency was “inactive”. In the case of COc1cc(N)c(Cl)cc1C(=O)NC1CCN(CCCOc2ccc(F)cc2)CC1OC (stereo not given), the Potency is reported as “inactive”. For CCCCCCCC/C=C\CCCCCCCCCCCC(=O)O, the Potency was “inactive”. With CC(C)Nc1cccnc1N1CCN(C(=O)c2cc3cc(NS(C)(=O)=O)ccc3[nH]2)CC1 the Potency was “inactive”. CN(C)CCC=C1c2ccccc2C=Cc2ccccc21 was tested, and the Potency was “inactive”. In the case of OCCN1CCN(CCCN2c3ccccc3Sc3ccc(Cl)cc32)CC1, the Potency is reported as “inactive”. In the case of COc1cc(C(=O)NCCCCCC(=O)O)cc(OC)c1OC, the Potency is reported as “inactive”. In the case of C=C(C)[C@@H]1CCC2=CCC[C@@H](C)[C@]2(C)C1, the Potency is reported as “inactive”. In the case of C1COC1, the Potency is reported as “inactive”. In the case of O=C(Cn1ccnc1[N+](=O)[O-])NCCO, the Potency is reported as “inactive”. In the case of O=C=Nc1ccc(Cl)c(Cl)c1, the Potency is reported as “inactive”. CN1C(C(=O)Nc2ccccn2)=C(O)c2sccc2S1(=O)=O was tested, and the Potency was “inactive”. With Brc1cc2ccccc2c2ccccc12 the Potency was “inactive”. For O=C1NCCN1CCO, the Potency was “inactive”.
